Several values for one entry are separate records, joined by “and”; a condition that tells them apart may be missing. Equal values may be shown once. For part of these data: Entries with a potency or affinity are not part of this list.
Key:
[1] = molecular target: T1, Methionyl-tRNA synthetase, putative (Leishmania donovani (strain BPK282A1)) (UniProt E9BF75); assay: Leishmania donovani Methionine tRNA synthetase (LdMetRS):v7. Dose response assay; assay type: functional; set-up: conc 80 nM, time 150 minutes; conditions: MAX_EFFECT 6.666666667
T1 sequence (whole entry): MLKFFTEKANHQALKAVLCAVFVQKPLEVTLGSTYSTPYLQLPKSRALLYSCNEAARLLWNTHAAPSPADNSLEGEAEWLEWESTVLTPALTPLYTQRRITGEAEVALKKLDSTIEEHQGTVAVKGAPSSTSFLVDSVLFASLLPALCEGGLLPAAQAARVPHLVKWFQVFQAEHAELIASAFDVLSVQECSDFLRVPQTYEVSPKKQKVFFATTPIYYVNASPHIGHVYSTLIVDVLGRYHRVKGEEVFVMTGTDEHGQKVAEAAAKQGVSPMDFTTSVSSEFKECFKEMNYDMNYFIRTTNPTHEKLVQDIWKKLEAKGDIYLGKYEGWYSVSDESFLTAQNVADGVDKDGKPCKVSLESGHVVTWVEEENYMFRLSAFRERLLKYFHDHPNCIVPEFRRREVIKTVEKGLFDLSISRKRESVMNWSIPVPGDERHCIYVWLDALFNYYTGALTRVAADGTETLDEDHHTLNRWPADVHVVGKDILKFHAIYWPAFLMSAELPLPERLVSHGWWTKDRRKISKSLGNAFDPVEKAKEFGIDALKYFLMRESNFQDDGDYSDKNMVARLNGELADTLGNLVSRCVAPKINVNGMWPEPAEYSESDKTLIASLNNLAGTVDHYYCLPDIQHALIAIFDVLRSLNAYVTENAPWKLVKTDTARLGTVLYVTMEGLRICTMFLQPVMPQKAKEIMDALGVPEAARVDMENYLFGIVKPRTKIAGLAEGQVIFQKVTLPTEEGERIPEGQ

[2] = molecular target: Protein translocase subunit SecA (Escherichia coli (strain K12)) (UniProt P10408); assay: Assay to Identify E. coli SecA ATPase Inhibitors; assay type: functional; set-up: scale not given: direction of the effect not stated beside the values; conditions: 30 µM
[3] = molecular target: T2, Ubiquitin-activating enzyme e1, putative (Leishmania donovani (strain BPK282A1)) (UniProt E9BSI1); assay: Leishmania donovani Ubiquitin Activating Enzyme (LdE1); assay type: functional; set-up: scale not given: direction of the effect not stated beside the values; conditions: 30 µM
T2 sequence (whole entry): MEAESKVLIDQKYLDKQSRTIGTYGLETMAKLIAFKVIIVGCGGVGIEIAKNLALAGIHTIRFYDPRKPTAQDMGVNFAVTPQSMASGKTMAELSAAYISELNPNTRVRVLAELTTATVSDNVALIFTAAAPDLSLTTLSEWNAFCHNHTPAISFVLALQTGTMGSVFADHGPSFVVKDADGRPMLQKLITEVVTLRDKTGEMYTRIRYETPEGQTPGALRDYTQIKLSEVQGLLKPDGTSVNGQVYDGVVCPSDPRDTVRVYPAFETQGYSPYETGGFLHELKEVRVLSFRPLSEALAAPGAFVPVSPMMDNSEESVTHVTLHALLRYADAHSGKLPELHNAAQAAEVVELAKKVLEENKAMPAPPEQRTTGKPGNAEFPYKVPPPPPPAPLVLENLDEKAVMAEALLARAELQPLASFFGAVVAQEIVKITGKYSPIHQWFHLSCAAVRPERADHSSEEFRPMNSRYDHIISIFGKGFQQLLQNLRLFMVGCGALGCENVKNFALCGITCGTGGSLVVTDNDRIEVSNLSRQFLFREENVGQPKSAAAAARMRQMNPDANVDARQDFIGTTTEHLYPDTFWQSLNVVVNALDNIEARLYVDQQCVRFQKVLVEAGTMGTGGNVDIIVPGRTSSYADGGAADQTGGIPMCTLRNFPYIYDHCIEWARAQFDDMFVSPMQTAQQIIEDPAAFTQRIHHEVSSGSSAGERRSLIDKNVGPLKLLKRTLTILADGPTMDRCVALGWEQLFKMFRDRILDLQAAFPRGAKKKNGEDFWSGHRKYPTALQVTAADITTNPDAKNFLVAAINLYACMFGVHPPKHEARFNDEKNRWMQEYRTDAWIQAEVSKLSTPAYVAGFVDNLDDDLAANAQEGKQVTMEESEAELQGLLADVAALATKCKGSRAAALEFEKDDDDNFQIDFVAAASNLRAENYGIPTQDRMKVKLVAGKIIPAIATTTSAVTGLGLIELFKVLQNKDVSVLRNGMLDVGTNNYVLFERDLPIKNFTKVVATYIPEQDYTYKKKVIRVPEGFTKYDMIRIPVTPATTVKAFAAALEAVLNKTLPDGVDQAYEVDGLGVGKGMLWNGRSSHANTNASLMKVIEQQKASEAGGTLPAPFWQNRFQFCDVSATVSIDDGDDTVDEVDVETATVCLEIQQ

[4] = molecular target: T3, Aspartate--tRNA(Asp/Asn) ligase (Mycobacterium tuberculosis (strain ATCC 25618 / H37Rv)) (UniProt P9WFW3); assay: Assay for Asp RNA synthetase-1 from Mycobacterium tuberculosis; assay type: functional; set-up: scale not given: direction of the effect not stated beside the values; conditions: 30 µM; further: in the data most compounds retested in dose-response had high values
T3 sequence (whole entry): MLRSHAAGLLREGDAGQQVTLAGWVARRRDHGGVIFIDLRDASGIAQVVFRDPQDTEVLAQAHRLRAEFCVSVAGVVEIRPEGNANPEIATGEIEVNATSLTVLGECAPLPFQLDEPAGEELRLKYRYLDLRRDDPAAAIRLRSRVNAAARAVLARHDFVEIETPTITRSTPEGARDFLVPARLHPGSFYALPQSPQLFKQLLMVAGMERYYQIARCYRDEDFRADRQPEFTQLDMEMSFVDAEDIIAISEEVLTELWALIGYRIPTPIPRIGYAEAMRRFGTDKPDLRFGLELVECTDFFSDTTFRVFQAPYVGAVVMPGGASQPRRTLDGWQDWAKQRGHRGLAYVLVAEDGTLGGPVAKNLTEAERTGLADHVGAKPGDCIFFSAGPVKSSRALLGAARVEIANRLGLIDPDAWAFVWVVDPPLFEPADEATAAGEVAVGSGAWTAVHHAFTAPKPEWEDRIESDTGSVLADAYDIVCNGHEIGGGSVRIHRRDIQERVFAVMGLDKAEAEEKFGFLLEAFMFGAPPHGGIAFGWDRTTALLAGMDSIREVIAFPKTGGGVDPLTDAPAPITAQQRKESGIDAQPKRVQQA

[5] = molecular target: AMP-activated protein kinase, AMPK (Homo sapiens) (UniProt P54646+O43741+P54619+Q9UGJ0+Q9Y478+Q13131+Q9UGI9); assay: AMP-dependent Kinase enzyme assay. An in vitro enzyme assay that detects ADP turnover that is directly proportional to AMPK activity. This uses naive AMPK that is activated during the assay with MK-8722; assay type: functional; set-up: scale not given: direction of the effect not stated beside the values; conditions: 30 µM
[6] = molecular target: Sialic acid-binding Ig-like lectin 9 (Homo sapiens) (UniProt Q9Y336); assay: Hs-Siglec9 ALPHAscreen SOP 20170721; set-up: scale not given: direction of the effect not stated beside the values; conditions: 10 µM
Trypanosoma cruzi = assay: Trypanosoma cruzi phosphomannomutase and mannose-1-phosphate guanylyltransferase assay; assay type: functional; set-up: scale not given: direction of the effect not stated beside the values; conditions: 10 µM
[7] = molecular target: T4, Arginase-2, mitochondrial (Homo sapiens) (UniProt P78540); assay: in vitro enzyme assay to detect the production of urea directly proportional to the activity of Arginase II; assay type: functional; set-up: scale not given: in the data most compounds retested in dose-response had high values; conditions: 33.3 µM
T4 sequence (whole entry): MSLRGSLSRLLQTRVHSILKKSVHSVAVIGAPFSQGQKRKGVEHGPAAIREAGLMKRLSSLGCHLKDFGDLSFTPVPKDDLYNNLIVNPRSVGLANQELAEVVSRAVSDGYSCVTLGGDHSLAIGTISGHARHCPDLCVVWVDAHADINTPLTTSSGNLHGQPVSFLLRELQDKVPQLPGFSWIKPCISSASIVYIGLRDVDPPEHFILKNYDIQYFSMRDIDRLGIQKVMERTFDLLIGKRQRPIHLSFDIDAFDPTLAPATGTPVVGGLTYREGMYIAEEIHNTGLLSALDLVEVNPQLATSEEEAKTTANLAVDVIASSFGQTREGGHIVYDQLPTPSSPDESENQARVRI

[8] = molecular target: T5, Proteasome subunit beta (Trypanosoma cruzi) (UniProt O96673); assay: Trypanosoma cruzi proteasome chymotrypsin-like activity (TcProtChymo) assay.; assay type: functional; set-up: scale not given: in the data most compounds retested in dose-response had high values; conditions: 9.37 µM
T5 sequence (whole entry): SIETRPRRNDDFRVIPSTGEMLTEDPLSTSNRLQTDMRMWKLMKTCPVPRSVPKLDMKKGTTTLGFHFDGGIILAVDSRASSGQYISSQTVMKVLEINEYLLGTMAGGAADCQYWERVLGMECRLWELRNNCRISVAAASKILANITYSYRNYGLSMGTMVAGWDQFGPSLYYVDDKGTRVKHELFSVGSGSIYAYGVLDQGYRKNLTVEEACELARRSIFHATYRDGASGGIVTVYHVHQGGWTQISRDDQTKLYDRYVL

Homo sapiens = species on record: Homo sapiens; assay: To identify inhibition of the IFN signalling (Jak-Stat) pathway via expression of an eGFP reporter gene under the control of an IFN-stimulated response element (ISRE) containing MxA promoter.; assay type: functional; set-up: scale not given: direction of the effect not stated beside the values; conditions: 30 µM
[9] = molecular target: Shiga toxin 2 (Escherichia coli O157:H7) (UniProt P09385+P09386); assay: E. coli 0.157:H7 Shiga Toxin SOP - stx2 screening assay; assay type: functional; set-up: scale not given: direction of the effect not stated beside the values; conditions: 30 µM
[10] = molecular target: T6, Tyrosyl-tRNA synthetase, putative (Trypanosoma cruzi (strain CL Brener)) (UniProt Q4DSP6); assay: Trypanosoma cruzi tyrosyl tRNA synthetase (TcYRS) _High Tyrosine SOP; assay type: functional; set-up: scale not given: in the data most compounds retested in dose-response had high values; conditions: 30 µM
T6 sequence (whole entry): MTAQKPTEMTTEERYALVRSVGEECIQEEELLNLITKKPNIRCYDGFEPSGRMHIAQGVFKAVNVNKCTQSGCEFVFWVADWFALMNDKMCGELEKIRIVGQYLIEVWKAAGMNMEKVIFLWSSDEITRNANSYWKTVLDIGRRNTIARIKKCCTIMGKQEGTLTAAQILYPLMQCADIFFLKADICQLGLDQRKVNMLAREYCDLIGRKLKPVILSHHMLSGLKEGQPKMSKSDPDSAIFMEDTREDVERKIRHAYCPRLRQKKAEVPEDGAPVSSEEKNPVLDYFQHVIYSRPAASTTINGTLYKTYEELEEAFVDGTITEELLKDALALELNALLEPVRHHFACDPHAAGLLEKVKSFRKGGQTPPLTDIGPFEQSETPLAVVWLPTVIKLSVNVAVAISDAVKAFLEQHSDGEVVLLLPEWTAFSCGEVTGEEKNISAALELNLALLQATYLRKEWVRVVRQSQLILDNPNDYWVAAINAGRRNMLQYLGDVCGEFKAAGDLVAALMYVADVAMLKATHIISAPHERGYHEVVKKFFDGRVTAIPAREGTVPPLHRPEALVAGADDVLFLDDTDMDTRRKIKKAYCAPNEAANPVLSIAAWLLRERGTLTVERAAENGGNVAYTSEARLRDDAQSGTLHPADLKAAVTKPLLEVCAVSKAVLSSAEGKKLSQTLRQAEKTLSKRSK

[11] = molecular target: T6, Tyrosyl-tRNA synthetase, putative (Trypanosoma cruzi (strain CL Brener)); assay: Trypanosoma cruzi tyrosyl tRNA synthetase (TcYRS) SOP; assay type: functional; set-up: scale not given: direction of the effect not stated beside the values; conditions: 30 µM
[12] = molecular target: Chromo domain-containing protein 1 (Saccharomyces cerevisiae (strain ATCC 204508 / S288c) (Baker's yeast)) (UniProt P32657); assay: ScCHD-1 Enzyme Inhibition Assay; assay type: functional; set-up: scale not given: in the data most compounds retested in dose-response had high values; conditions: 30 µM
N/A = assay: Trypanosoma cruzi proteasome luciferase counter-screen; assay type: functional; set-up: scale not given: direction of the effect not stated beside the values; conditions: 9.37 µM

Chain of Chromo domain-containing protein 1 (Saccharomyces cerevisiae (strain ATCC 204508 / S288c) (Baker's yeast)) (P32657 whole entry, the tested form may be a part): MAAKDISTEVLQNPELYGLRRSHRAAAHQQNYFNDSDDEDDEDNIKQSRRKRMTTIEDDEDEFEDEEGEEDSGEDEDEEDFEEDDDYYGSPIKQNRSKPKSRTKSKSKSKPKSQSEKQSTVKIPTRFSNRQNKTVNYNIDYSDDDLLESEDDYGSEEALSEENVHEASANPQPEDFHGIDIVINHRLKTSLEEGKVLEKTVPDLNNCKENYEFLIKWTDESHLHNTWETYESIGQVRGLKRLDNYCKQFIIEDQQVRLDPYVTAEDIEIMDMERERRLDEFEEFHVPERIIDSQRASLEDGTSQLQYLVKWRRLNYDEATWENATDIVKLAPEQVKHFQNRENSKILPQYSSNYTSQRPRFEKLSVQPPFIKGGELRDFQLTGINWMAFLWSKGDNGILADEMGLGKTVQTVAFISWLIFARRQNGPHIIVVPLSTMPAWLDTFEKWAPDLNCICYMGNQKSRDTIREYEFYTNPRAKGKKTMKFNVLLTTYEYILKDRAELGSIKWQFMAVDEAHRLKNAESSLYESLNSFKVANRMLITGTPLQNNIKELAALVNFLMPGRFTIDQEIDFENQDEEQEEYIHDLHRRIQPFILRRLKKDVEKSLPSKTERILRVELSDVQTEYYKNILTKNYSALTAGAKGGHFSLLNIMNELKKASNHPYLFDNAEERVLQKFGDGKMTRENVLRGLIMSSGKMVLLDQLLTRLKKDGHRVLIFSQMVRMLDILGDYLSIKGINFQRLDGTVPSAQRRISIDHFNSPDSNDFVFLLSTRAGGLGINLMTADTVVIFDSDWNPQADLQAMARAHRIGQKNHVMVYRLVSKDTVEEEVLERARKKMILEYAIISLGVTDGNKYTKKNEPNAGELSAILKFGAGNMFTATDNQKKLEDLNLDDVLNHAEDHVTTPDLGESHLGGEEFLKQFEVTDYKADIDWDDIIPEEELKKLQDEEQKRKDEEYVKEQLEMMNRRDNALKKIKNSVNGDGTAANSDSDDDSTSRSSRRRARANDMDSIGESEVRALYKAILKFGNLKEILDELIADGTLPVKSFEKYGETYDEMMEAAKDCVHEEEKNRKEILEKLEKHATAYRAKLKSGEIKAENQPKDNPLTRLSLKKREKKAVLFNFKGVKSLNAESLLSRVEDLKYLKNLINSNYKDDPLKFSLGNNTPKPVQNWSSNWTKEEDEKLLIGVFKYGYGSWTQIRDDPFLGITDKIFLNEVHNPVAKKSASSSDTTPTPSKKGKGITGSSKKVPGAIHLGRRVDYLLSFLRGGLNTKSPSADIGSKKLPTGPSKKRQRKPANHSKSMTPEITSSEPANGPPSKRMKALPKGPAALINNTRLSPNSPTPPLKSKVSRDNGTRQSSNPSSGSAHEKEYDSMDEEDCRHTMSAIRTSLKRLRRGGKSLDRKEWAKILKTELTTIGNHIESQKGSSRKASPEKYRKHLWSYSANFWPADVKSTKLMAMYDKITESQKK
Chain of Protein translocase subunit SecA (Escherichia coli (strain K12)) (P10408 whole entry): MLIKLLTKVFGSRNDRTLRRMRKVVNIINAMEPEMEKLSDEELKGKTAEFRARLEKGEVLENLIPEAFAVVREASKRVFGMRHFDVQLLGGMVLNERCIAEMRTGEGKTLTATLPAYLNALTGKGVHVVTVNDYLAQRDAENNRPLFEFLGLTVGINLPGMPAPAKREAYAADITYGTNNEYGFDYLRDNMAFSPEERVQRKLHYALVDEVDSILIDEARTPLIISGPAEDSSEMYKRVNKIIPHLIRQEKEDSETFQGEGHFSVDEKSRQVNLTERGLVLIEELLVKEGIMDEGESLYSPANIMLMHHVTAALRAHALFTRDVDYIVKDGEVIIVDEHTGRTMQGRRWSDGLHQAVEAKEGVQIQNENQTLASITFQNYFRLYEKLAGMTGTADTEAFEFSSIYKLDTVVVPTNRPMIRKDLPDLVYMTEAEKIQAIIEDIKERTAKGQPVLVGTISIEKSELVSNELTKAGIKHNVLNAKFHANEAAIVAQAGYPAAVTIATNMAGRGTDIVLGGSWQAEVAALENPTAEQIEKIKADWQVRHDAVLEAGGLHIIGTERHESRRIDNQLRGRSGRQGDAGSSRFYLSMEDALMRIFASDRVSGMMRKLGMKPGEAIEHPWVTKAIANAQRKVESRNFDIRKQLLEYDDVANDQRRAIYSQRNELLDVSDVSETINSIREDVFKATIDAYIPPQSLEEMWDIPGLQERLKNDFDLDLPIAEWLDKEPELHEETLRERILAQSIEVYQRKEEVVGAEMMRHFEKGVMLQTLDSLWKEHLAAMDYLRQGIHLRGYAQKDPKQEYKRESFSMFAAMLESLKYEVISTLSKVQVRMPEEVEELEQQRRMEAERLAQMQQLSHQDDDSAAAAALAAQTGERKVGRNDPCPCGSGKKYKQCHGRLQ
Chain of Sialic acid-binding Ig-like lectin 9 (Homo sapiens) (Q9Y336 whole entry): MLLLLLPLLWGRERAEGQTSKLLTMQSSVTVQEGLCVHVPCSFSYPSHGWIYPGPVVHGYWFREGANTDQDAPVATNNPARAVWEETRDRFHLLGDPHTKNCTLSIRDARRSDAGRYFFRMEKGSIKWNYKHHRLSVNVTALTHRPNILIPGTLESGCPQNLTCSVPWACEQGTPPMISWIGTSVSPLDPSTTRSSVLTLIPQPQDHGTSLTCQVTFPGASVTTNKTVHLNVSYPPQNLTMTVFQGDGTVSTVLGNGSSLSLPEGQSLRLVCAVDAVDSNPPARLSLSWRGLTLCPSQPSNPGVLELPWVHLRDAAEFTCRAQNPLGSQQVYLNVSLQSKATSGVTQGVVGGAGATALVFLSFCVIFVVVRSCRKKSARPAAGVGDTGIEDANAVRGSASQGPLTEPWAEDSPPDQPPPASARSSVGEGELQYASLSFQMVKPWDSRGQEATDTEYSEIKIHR

Row | Compound | PXC50 [1] | Percent Effect [2] | Percent Effect [3] | Percent Effect [4] | Percent Effect [5] | Percent Effect [6] | Percent Effect (Trypanosoma cruzi) | Percent Effect [7] | Percent Effect [8] | Percent Effect (Homo sapiens) | Percent Effect [9] | Percent Effect [10] | Percent Effect [11] | Percent Effect [12] | Percent Effect (N/A)
1 | Cn1cc(C(=O)Nc2ccccc2)c2ccccc21 | < 4 |  |  |  |  |  |  |  |  |  |  |  |  |  | 
2 | O=C1CC2(CCN(CC3CC3)C2)CN1c1cccnc1 (centres undefined) |  | -0.0321% | 8.11% | 1.57% | -3.31% | 8.46% | -5.18% | 7.2% | 11.4% | -22.5% | -25.7% | 10.8% | 11.1% | -7.21% | 
3 | CC(C)=CCN1C[C@H]2CC[C@@H]1CN(C(=O)c1c[nH]c(=O)c(Cl)c1)C2 |  | -4.07% | 5.48% | 4.22% | 2.02% | 1.06% | -5.16% | -8.38% | 35.6% and 31.4% and 37.8% | 7.03% | -38% | 6.25% | 13.6% | -2.95% | 18.4% and 17.9%
4 | Cc1cccc(CN2C[C@H](NS(C)(=O)=O)[C@@H]3OCCC[C@@H]32)n1 |  | -0.629% | -5.33% | -2.65% | 9.72% | 5.95% | -4.83% | -50% | 0.513% | 3.24% | -15.5% | 1.04% | -5% | -2.83% | 
5 | O=C(N[C@H]1CN[C@H]2CCCO[C@H]21)c1ccno1 |  | -2.91% | 2.74% | 0.661% | -1.51% | 4.01% | 4.76% | -2.4% | 6.76% | -9.47% | 2.67% | 4.17% | 6.17% | 2.08% | 

— ChEMBL document CHEMBL3988442, “University of Dundee, Small-Polar-MMV Screening Library” (2021)
